This is part of a sample that, as a whole, favours compounds with a hit. Of some 79,000 tested, about 15% had one in any assay. Rule as the data show it: active = growth inhibition above about 70%; inactive = the rest.
Assays:
[1] = NCI Yeast Anticancer Drug Screen. Data for the rad50 strain (AID 155);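 also: 0% = growth of vehicle-only cultures of the same strain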; conditions: S. cerevisiae rad50 strain growth inhibition; at 50.0 µM; stronger effect = higher value
Outline: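 Growth of the mutant yeast was measured after compound exposure and referenced to vehicle-treated cultures.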

[2] = NCI Yeast Anticancer Drug Screen. Data for the mec2-1 strain (AID 157); conditions: S. cerevisiae mec2-1 strain, at 50.0 µM, stronger effect = higher value
Outline: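 Mutant yeast (mec2-1) grown with compound; growth inhibition relative to vehicle control reported.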

[3] = NCI Yeast Anticancer Drug Screen. Data for the sgs1 mgt1 strain (AID 161);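 also: 0% = growth of cultures given vehicle only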; conditions: S. cerevisiae sgs1 mgt1 strain, at 50.0 µM, stronger effect = higher value
Outline: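 Percent growth inhibition was derived by comparing compound-exposed mutant yeast with vehicle-exposed cultures. The strain carries alterations in DNA damage repair.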

[4] = NCI Yeast Anticancer Drug Screen. Data for the cln2 rad14 strain (AID 165);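 also: 0% = growth equal to vehicle treated cultures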; conditions: S. cerevisiae cln2 rad14 strain, at 50.0 µM, stronger effect = higher value
Outline: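 Readout is yeast growth inhibition versus vehicle-treated controls, using a strain with cln2 and rad14 alterations exposed to compound.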

[5] = NCI Yeast Anticancer Drug Screen. Data for the bub3 strain (AID 167); conditions: S. cerevisiae bub3 mutant strain, at 50.0 µM, stronger effect = higher value
Outline: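 Whole-cell yeast assay. The mutant strain was incubated with compounds, and growth inhibition was determined by comparison with vehicle-treated cells.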

[6] = NCI Yeast Anticancer Drug Screen. Data for the mlh1 rad18 strain (AID 175); conditions: S. cerevisiae mlh1 rad18 strain growth inhibition; at 50.0 µM; stronger effect = higher value
Outline: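 Genetically defined yeast (DNA repair-deficient) exposed to compounds; growth inhibition determined relative to vehicle.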

Measured: growth inhibition

C[N+](C)(C)CC(=O)N/N=C(/Cc1nc2ccc([N+](=O)[O-])cc2[nH]c1=O)C(=O)Nc1cc(C(F)(F)F)ccc1Cl
inactive: [1] -13.2% | [2] 3.7% | [3] 3.35% | [4] 8.55% | [5] -5.4% | [6] 16.2%

Cn1c(=O)c(C(=O)NC(=O)OCc2ccccc2)cn(CCSCCOC(=O)NCCCCCCNC(=O)OCCSCCn2cc(C(=O)NC(=O)OCc3ccccc3)c(=O)n(C)c2=O)c1=O
inactive: [1] -3.1% | [2] -21.1% | [3] -6.35% | [4] -0.95% | [5] -5.15% | [6] -16.5%

COC(=O)c1ccccc1NC(=O)c1cc(C(=O)O)c(C(=O)Nc2ccccc2C(=O)OC)cc1C(=O)O
inactive: [1] 0.75% | [2] 10.2% | [3] 4.95% | [4] 4.35% | [5] -3.7% | [6] 23.1%

CCN(CC)CC1(C)NN=C2C(n3cccc3)=CC=CN21 (configuration not stated)
inactive: [1] -3.7% | [2] 11.7% | [3] -3.4% | [4] -20.6% | [5] -4.2% | [6] -4.9%

CCc1ccccc1NC(=O)C(=O)C(C#N)c1ccccc1Cl (configuration not stated)
inactive: [1] -7.2% | [2] -30.6% | [3] -17.6% | [4] 3.55% | [5] 6.3% | [6] -9.45%

CC1(C)Oc2ccc3ccccc3c2C(c2ccc(O)cc2)=C1c1ccccc1
inactive: [1] -51.5% | [2] -11% | [3] 5.2% | [4] 7.75% | [5] -3.1% | [6] -20.6%

CCOC(=O)/C=C/c1ccccn1
inactive: [1] -15.3% | [2] -9.5% | [3] -35.5% | [4] 11.9% | [5] -12.8% | [6] -25.6%

O=C1NCC2(CCN(Cc3ccccc3)CC2)N1c1ccccc1
inactive: [1] 7.6% | [2] 3.05% | [3] 2.4% | [4] 4.85% | [5] -13.1% | [6] 13.7%

NC(=O)Nc1ccc(S(=O)(=O)c2ccc(N)cc2)cc1
inactive: [1] 0.5% | [2] -5.2% | [3] 12.5% | [4] -5.35% | [5] 4% | [6] -15.7%

O=C(c1ccccc1)c1c(O)c2ccccc2oc1=O
inactive: [1] -13.6% | [2] -24% | [3] -7.95% | [4] -16.8% | [5] -4.45% | [6] -4.5%

CC1(C)N=C(N)N=C(N)N1CCCCc1ccccc1
inactive: [1] -23.7% | [2] -41.9% | [3] -27.4% | [4] -25.4% | [5] -71.8% | [6] -16.6%

NC(CCCOS(=O)(=O)O)Cc1ccc2ccccc2c1 (configuration not stated)
inactive: [1] -10.6% | [2] 9.35% | [3] 16.6% | [4] 10.2% | [5] 3.55% | [6] 8.9%

O=S(=O)(/N=C(Cl)/C(Cl)=N/S(=O)(=O)c1ccccc1)c1ccccc1
inactive: [1] 15.3% | [2] -1.65% | [3] 22.7% | [4] -9.9% | [5] -0.1% | [6] 5.3%

COC(=O)C(Cc1ccccc1)NC(=O)Cn1ccnc1[N+](=O)[O-] (configuration not stated)
inactive: [1] 9.65% | [2] -19.6% | [3] 15.2% | [4] 7.7% | [5] -16% | [6] -3.3%

CCSCC(N)C(=O)O (configuration not stated)
inactive: [1] -16.1% | [2] 2.5% | [3] 7.45% | [4] -7.25% | [5] 3.35% | [6] -9%

NC(CC1C=CCCC1)C(=O)O (configuration not stated)
inactive: [1] -26.4% | [2] -16.1% | [3] 1.85% | [4] -52.3% | [5] 7.1% | [6] -4.3%

Cc1ccc(O)c(C(C)(C)C)c1
inactive: [1] 14.9% | [2] -8% | [3] 20.4% | [4] 21.3% | [5] -0.65% | [6] 8.5%

COc1ccc(OC)c2c1ccc1c(C)c3ccccc3c(C)c12
inactive: [1] 12.2% | [2] -1.1% | [3] 14.2% | [4] 6.8% | [5] 34.1% | [6] 26.2%

CN1CCCCCCCC(=O)C(OC(=O)c2ccc([N+](=O)[O-])cc2)CCCCCCC1 (configuration not stated)
inactive: [1] 33.5% | [2] 4.25% | [3] 27% | [4] 9.85% | [5] 1.55% | [6] 14.1%

Nc1nc2nc(-c3ccccc3)[nH]c2c(=O)[nH]1
inactive: [1] -3.7% | [2] 6.75% | [3] -0.15% | [4] -52.2% | [5] -15.1% | [6] -12.4%

ClC1=C(Cl)C2(Cl)C3C(c4ccc(I)cc4C4C3C3(Cl)C(Cl)=C(Cl)C4(Cl)C3(Cl)Cl)C1(Cl)C2(Cl)Cl (configuration not stated)
inactive: [1] 14.6% | [2] 15.4% | [3] 8.8% | [4] 14.1% | [5] 20.6% | [6] 16.9%

O=[N+]([O-])c1ccc(Cl)c(C=NC23CC4CC(CC(C4)C2)C3)c1
inactive: [1] -13.6% | [2] -24.8% | [3] -29% | [4] -9.3% | [5] -22.9% | [6] -8.9%

N#CCCC(CC#N)S(=O)(=O)O (configuration not stated)
inactive: [1] 14.3% | [2] 1.65% | [3] -7.75% | [4] -54.6% | [5] 15.7% | [6] -13.1%

CCN1N=CSC12C(=O)N(c1ccccc1)C(=O)N2c1ccccc1 (configuration not stated)
inactive: [1] -20.6% | [2] -15.1% | [3] -31.9% | [4] 0.35% | [5] -14.7% | [6] -38.6%

CC(Br)CNC(=O)c1ccc([N+](=O)[O-])cc1 (configuration not stated)
inactive: [1] -0.65% | [2] 17.3% | [3] 3.6% | [4] -4.35% | [5] 9.75% | [6] 13.3%

Cc1nc2ccc(S(=O)(=O)Nc3ccccc3Cl)cc2c(=O)n1NC(=O)CNc1ccccc1Cl
inactive: [1] 26.4% | [2] 0.2% | [3] 13.4% | [4] 6.95% | [5] 21.8% | [6] 21.3%

Cc1ccc(CCCC(N)=O)cc1
inactive: [1] 32.1% | [2] -0.15% | [3] 8.85% | [4] 4.1% | [5] -2.15% | [6] 2.55%

O=C(c1ccc(Cl)cc1)c1ccc(OCCSCCCCCCCCCCSCCOc2ccc(C(=O)c3ccc(Cl)cc3)cc2)cc1
inactive: [1] -43.1% | [2] -27.7% | [3] -35.1% | [4] -9.4% | [5] -38.6% | [6] -30.9%

CC(=O)N(C)N=Nc1ccc(C(F)(F)F)cc1
inactive: [1] -7.7% | [2] -12.7% | [3] -9% | [4] -30.1% | [5] -5.8% | [6] -4.5%

Cc1ccc(C)n1-n1c(-c2ccccc2)n[nH]c1=O
inactive: [1] -19.8% | [2] -20.9% | [3] -2.7% | [4] -3.4% | [5] -27.7% | [6] -12.3%

Nc1ccc(S(=O)(=O)Nc2ccccn2)cc1
inactive: [1] -2.2% | [2] 8.55% | [3] -13.1% | [4] -41.4% | [5] -20.2% | [6] -17.4%

O=C1CCC2CCC1C2 (configuration not stated)
inactive: [1] 10.1% | [2] -16.6% | [3] -41.3% | [4] 15.8% | [5] -36.7% | [6] -28.3%

O=C1CCCCCCCCCCOCCCCO1
inactive: [1] -2.4% | [2] 2.9% | [3] 14.8% | [4] 24.1% | [5] 27.7% | [6] -13.4%

CCOC(=O)C(=C/C=C/NCCc1c[nH]c2ccccc12)C(=O)OCC
inactive: [1] -23.1% | [2] -44.5% | [3] -20.8% | [4] -10.2% | [5] -15.2% | [6] -26.2%

CN(C)c1ccc(/C=C(\C#N)c2c(Br)cccc2Br)cc1
inactive: [1] -20.1% | [2] -18.8% | [3] -3.65% | [4] -42.8% | [5] 3.1% | [6] -14.7%

CC(=O)Nc1ccc(C(=O)CC(c2ccccc2)N2CCOCC2)cc1 (configuration not stated)
inactive: [1] 4.3% | [2] 14.1% | [3] 11.9% | [4] -19% | [5] 26.1% | [6] 2.8%

C=CCOC(=O)C(F)(F)F
inactive: [1] 0.15% | [2] -4.25% | [3] -0.7% | [4] 4.35% | [5] 6.85% | [6] -1.4%
